From PubChem BioAssay
Active and inactive are the calls of the source.

Key:
[1] = A549 cell viability effects, profiling panel, calcein-AM fluorescence, 48 h, basal (AID 1162); settings: higher = more signal; further: test concentration not given here
[2] = adipocyte viability effects, profiling panel, cell-based, 3T3-L1 adipocytes, calcein-AM fluorescence, 48 h, basal (AID 1163); settings: 3T3-L1 adipocytes viability, higher = more signal; further: test concentration not given here
[3] = HepG2 cell viability effects, profiling panel, calcein-AM fluorescence, 48 h, basal (AID 1164); settings: higher = more signal; further: test concentration not given here
[4] = MM1S cell viability effects, profiling panel, calcein-AM fluorescence, 48 h, basal (AID 1165); settings: higher = more signal;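 further: viability of MM1S multiple myeloma cells under basal unstimulated conditions; test concentration not given here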
[5] = basal RPMI8226 viability, no added stimulus, profiling panel, cell-based, calcein-AM fluorescence, 48 h, PK04 Diversity Set (AID 1166); settings: RPMI8226 myeloma viability, higher = more signal;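 further: cells grown under basal conditions without added stimulus; test concentration not given here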
[6] = basal HepG2 mitochondrial membrane potential changes, profiling panel, cell-based, JC-1 fluorescence, 24 h, 100 nL compound (AID 1167); settings: higher = more signal; further: test concentration not given here
[7] = basal 3T3-L1 adipocyte mitochondrial potential changes, profiling panel, cell-based, JC-1 fluorescence, 3T3-L1 adipocytes, 24 h, 100 nL compound (AID 1168); settings: JC-1 mitochondrial fluorescence, higher = more signal, called active from +8 up or from −8 down; further: test concentration not given here
[8] = basal RPMI8226 mitochondrial membrane potential changes, profiling panel, cell-based, JC-1 fluorescence, 24 h, 100 nL compound (AID 1169); settings: RPMI8226 myeloma, JC-1 mitochondrial potential fluorescence, higher = more signal; further: test concentration not given here
[9] = basal MM1S mitochondrial membrane potential changes, profiling panel, cell-based, JC-1 fluorescence, 24 h, 100 nL compound (AID 1170); settings: higher = more signal; further: test concentration not given here
[10] = A549 lung cancer cell viability effects, profiling panel, resazurin fluorescence, 24 h, PK04 Diversity Set (AID 1171); settings: higher = more signal, called active from +8 up or from −8 down; further: test concentration not given here
[11] = HepG2 liver cancer cell viability effects, profiling panel, resazurin fluorescence, 24 h, PK04 Diversity Set (AID 1172); settings: higher = more signal; further: test concentration not given here
[12] = basal S. cerevisiae growth modulation, no modifier, primary screen, OD600, strain BY4716, 24 h, basal condition (AID 1173); settings: OD600, 24 h, higher = more signal, called active from +8 up or from −8 down
[13] = MM1S myeloma cell viability, profiling panel, resazurin fluorescence, basal, 24 h, PK04 Diversity Set (AID 1174); settings: higher = more signal, called active from +8 up or from −8 down;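 further: MM1S multiple myeloma cell line; test concentration not given here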
[14] = molecular target: Dihydroorotate dehydrogenase (quinone), mitochondrial (Plasmodium falciparum (isolate 3D7)) (UniProt Q08210); test: PfDHODH enzyme inhibitors, primary screen, biochemical, C-terminal His tag, absorbance 600 nm (AID 1175); settings: DCIP absorbance 600 nm, higher = more signal, called active from +8 up or from −8 down;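 further: recombinant parasite enzyme with a five histidine tag at its C terminus; test concentration not given here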
Sequence of Dihydroorotate dehydrogenase (quinone), mitochondrial (Plasmodium falciparum (isolate 3D7)) (Q08210 whole entry, looked up): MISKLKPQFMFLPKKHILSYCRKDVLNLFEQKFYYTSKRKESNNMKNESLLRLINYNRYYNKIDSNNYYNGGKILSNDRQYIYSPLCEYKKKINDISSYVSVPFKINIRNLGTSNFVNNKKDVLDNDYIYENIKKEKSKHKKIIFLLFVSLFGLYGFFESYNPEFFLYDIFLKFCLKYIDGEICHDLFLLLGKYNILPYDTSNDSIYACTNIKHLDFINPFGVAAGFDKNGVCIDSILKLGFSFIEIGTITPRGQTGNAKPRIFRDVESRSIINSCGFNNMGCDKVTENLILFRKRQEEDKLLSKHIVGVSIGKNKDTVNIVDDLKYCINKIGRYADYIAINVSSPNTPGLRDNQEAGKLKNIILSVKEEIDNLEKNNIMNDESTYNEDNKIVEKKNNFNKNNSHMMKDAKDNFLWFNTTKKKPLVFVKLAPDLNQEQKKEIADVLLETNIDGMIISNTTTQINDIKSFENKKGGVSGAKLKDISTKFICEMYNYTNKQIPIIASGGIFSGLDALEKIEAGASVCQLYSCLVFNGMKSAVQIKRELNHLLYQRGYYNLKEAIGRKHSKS

[15] = S. cerevisiae RM11-1a growth modifiers, primary screen, strain RM11-1a, OD600, basal, 24 h (AID 1177); settings: OD600, 24 h, higher = more signal, called active from +8 up or from −8 down;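 further: cultures grown under basal conditions with no added stressor; test concentration not given here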
[16] = E. coli acrAB mutant growth effects, primary screen, E. coli filamentation inducers, strain DRC39, OD650, 24 h (AID 1178); settings: higher = more signal, called active from +8 up or from −8 down;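 further: growth measured as culture turbidity by optical density at 650 nm; test concentration not given here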
[17] = E. coli acrAB mutant growth effects, primary screen, E. coli filamentation inducers, strain DRC39, OD650, 48 h (AID 1179);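 further: screen aims at cell division blockers that make cells filament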; settings: E. coli DRC39 delta-acrAB growth, higher = more signal, called active from +8 up or from −8 down
[18] = RPMI8226 myeloma cell viability, profiling panel, resazurin fluorescence, basal, 24 h, PK04 Diversity Set (AID 1180); settings: higher = more signal;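 further: RPMI8826 multiple myeloma cell line at 5000 cells per well; test concentration not given here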
[19] = molecular target: E3 ubiquitin-protein ligase XIAP (Homo sapiens) (UniProt P98170); test: XIAP binders, primary screen, biophysical, small-molecule microarray, fluorescence 635 nm (AID 1181); settings: small-molecule microarray binding, higher = more signal;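 further: score merges 667 nm emission and signal to noise over triplicate slides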
Sequence of E3 ubiquitin-protein ligase XIAP (Homo sapiens) (P98170 whole entry, looked up): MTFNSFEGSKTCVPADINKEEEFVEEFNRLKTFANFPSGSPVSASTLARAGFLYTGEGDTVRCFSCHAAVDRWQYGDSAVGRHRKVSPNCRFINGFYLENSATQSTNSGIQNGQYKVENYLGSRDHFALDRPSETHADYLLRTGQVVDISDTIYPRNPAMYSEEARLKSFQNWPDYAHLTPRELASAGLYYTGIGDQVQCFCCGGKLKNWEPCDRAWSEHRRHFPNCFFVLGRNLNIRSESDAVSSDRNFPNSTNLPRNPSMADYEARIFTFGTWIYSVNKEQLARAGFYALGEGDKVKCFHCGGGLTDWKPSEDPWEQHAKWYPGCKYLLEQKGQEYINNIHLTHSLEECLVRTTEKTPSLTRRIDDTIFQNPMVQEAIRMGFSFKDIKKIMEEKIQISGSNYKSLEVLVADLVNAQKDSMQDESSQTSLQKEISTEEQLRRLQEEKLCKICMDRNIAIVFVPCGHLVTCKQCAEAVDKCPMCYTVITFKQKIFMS

Row | Structure (SMILES) | z-score [1] | z-score [2] | z-score [3] | z-score [4] | z-score [5] | z-score [6] | z-score [7] | z-score [8] | z-score [9] | z-score [10] | z-score [11] | z-score [12] | z-score [13] | composite z-score [14] | z-score [15] | z-score [16] | z-score [17] | z-score [18] | composite z-score [19]
1 | COc1cccc([C@H]2N[C@H](C(=O)O)CC[C@@H]2C)c1 | 0.0912 | 2.03 | -0.175 | 0.543 | -1.36 | 1.16 | 0.75 (inactive) | -0.358 | 0.632 | -0.336 (inactive) | -0.104 | -1.03 (inactive) | 0.975 (inactive) | -2.33 (inactive) | -0.393 (inactive) | -0.914 (inactive) | -0.83 (inactive) | 0.761 | 0.169
2 | COC(=O)C[C@H]1O[C@]2(C(=O)N(C)c3ccccc32)[C@@H](C)[C@@H]1[Si](C)(C)c1ccc(OC)cc1 | -0.437 | 2.54 | -0.125 | -0.128 | -2.98 | 0.441 | 1.24 (inactive) | -0.636 | 1.05 | -0.767 (inactive) | -0.0652 | -4.08 (inactive) | 0.504 (inactive) | 0.939 (inactive) | -1.41 (inactive) | 2.5 (inactive) | 0.871 (inactive) | 0.452 | 0.0942
3 | C=CC(=O)O[C@@H](Cc1ccccc1)[C@H]1C2C=CCCC=C2CN1Cc1cccc(Cl)c1 (stereo partly drawn) | 1.07 | 0.392 | 0.216 | -3.14 | -2.84 | 0.687 | 0.0156 (inactive) | -0.233 | 0.453 | 1.11 (inactive) | 1.36 | -2.29 (inactive) | 0.399 (inactive) | 0.566 (inactive) | -0.718 (inactive) | 2.63 (inactive) | 0.338 (inactive) | 1.26 | 0.348
4 | COC(=O)C1=C(C)N(Cc2ccccc2)c2c(C(=O)OC)c(C(=O)OC)c(C(=O)OC)c(=O)n2[C@@H]1c1ccccc1 | 0.943 | 0.338 | 0.244 | 0.24 | 0.327 | 1.12 | 0.633 (inactive) | -0.281 | -0.0899 | 0.524 (inactive) | 1.23 | -1.71 (inactive) | -0.364 (inactive) | 0.295 (inactive) | -1.05 (inactive) | -0.0311 (inactive) | 0.0198 (inactive) | 0.512 | -0.0841
5 | CCCCCCc1nc(C2CC2)c(C)c2c1[Si](C(C)C)(C(C)C)OC2 | 0.632 | 2.88 | -0.693 | -0.155 | -0.499 | 0.366 | 1.56 (inactive) | 0.296 | 0.419 | -0.207 (inactive) | 0.252 | -0.875 (inactive) | 1.47 (inactive) | -3.54 (inactive) | -2.89 (inactive) | 1.6 (inactive) | 0.878 (inactive) | 0.232 | 0.109
6 | COC(=O)c1c(CC[C@@H](CO)NC(=O)N[C@H](Cn2cc(-c3cncn3C)nn2)C(C)C)oc(C(C)=O)c1C(=O)OC | 0.128 | 1.93 | -0.102 | 0.191 | -0.344 | 0.57 | 1.43 (inactive) | -0.444 | -0.289 | -0.169 (inactive) | -0.623 | -0.476 (inactive) | 0.254 (inactive) | -4.63 (inactive) | -1.06 (inactive) | 2.37 (inactive) | 1.47 (inactive) | -0.0832 | -0.0884
7 | COCCOC(=O)N1C(=O)[C@@]2(c3ccccc31)[C@H](C(=O)N1CCc3cc(OC)c(OC)cc3C1)[C@H]1C(=O)O[C@H](c3ccccc3)[C@H](c3ccccc3)N1[C@@H]2c1ccccc1OCCO | 1.57 | 1.3 | -0.478 | -1.2 | -0.222 | 1.24 | 0.407 (inactive) | -0.181 | -0.238 | 0.725 (inactive) | 0.223 | 1.03 (inactive) | -0.517 (inactive) | -1.85 (inactive) | -0.446 (inactive) | 0.659 (inactive) | 1.31 (inactive) | 0.673 | -0.042
